Laboratory results: PubChem BioAssay AID493084 (National Center for Advancing Translational Sciences (NCATS), 2011)
Among all 360,000 compounds or so, about 650 (0.18%) were called active. No stated cut-off is given here; in the data, active means activation above about 30%; inactive means the rest. The full list was thinned out, with actives kept by preference.

These molecules were tested against Thyrotropin-releasing hormone receptor (Homo sapiens) (UniProt P34981) (assay: qHTS for Small Molecule Agonists and Allosteric Enhancers of Human TRH Receptor: Primary Screen for Agonists.). Settings: TRHR cells, calcium flux fluo-8, FDSS agonist mode; at 2 µM; active compounds read high.
Excerpt: NIH Chemical Genomics Center [NCGC] NIH Molecular Libraries Probe Centers Network [MLPCN] MLPCN Grant: MH089816-01 Assay Submitter (PI): Marvin Gershengorn This project aims to identify small drug-like molecules that activate (agonists) the thyrotropin releasing hormone (TRH) receptor (TRHR) or enhance its TRH-stimulated activity (allosteric enhancers). TRHR, a drug-accessible cell surface receptor expressed in specific brain regions, and its ligand TRH have been implicated in several central nervous system disorders, including depression and anxiety. Small molecule TRHR agonists or allosteric enhancers that are metabolically stable and able to cross the blood-brain barrier might serve as probes to elucidate the roles of brain TRH receptors in animal models, and might be valuable as lead compounds for the development of drugs to treat patients with central nervous system disorders. Upon TRHR-Gq activation in TRHR cells, intracellular calcium is released from stores in the endoplasmic reticulum. […] This primary screen measures compound-induced activation of calcium release.
For the HTS assay freshly prepared cells are plated at a density of 2000/well in 3 ul of complete DMEM medium containing 10% serum in 1536-well plates and cultured over night at 37 C in a humidified incubator with 5% CO2. The next day, 2 ul of a no wash calcium dye (ABD Bioquest) was added to the cells and plates were incubated at room temperature for 1 hour. For the assay, assay plates were loaded into the FDSS kinetic plate reader. A 10 cycle (1 second/cycle) baseline measurement is taken and then the FDSS online 1536 pintool delivers 23 nl of compound library (as well as TRH controls) to the plate. The plate is measured for kinetically at 1 cycle/sec for 180 seconds and is considered to be the agonist portion of the assay (eg, compounds which activate a positive calcium response during this portion are flagged as potential agonists). Following the 180 second read, 1 ul of either an EC20 (positive modulation assay) is delivered by an onboard pipette head. Measurements are taken kinetically for an additional 180 seconds. TRHR FDSS Screening Protocol 1. Reagent, 3 uL 2000 cells/well 1536 TC treated Black plate in media containing 10% FCS 2. Time, 18 hours, 33.5C 5% CO2 (cells grown at 37C) 3. Reagent, 2 uL ABD fluo-8 Ca dye 4. Time, 30 min-1.5hrs hours, Room temp (6 plates/batch) 5. Detector, EX 480/EM 530C, FDSS 10 cycles baseline (1sec/cycle) 6. Compound, 23 nL of stock solution from library 7. Detector, EX 480/EM 530C, FDSS […] (1sec/cycle) Agonist mode 8. Compound, 1 ul EC20 of TRH made up in HEPES HBSS, 10 nM final 9. Detector, EX 480/EM 530C, FDSS 100 cycles (1sec/cycle) Potentiator mode
Further: 0% is about no effect.

Thyrotropin-releasing hormone receptor (Homo sapiens), sequence (P34981 whole entry, looked up): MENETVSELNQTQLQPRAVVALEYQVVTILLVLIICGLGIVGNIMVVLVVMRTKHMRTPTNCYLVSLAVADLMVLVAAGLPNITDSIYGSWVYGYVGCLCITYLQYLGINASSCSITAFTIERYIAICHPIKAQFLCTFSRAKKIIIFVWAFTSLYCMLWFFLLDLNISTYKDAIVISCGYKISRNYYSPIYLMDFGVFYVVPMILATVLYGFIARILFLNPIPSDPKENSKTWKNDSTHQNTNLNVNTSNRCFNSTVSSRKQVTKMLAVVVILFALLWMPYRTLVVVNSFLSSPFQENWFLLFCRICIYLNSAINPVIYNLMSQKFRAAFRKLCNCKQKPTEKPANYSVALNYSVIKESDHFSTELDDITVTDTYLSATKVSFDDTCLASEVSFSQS

activation, active:
CCCCCCc1cc2cc(-c3nnc(-c4ccccc4)o3)c(=O)oc2cc1O 185%
CCOC(=O)CC1C(=O)NCCN1c1nc2c(C)cccn2c(=O)c1/C=C1\SC(=S)N(C(C)CC)C1=O (centres undefined) 52.4%
CCc1nnc(NC(=O)[C@@H](NC(=O)c2cccc(C)c2)C(C)C)s1 47.4%
O=C(/C=C/c1ccc(N2CCOCC2)cc1)c1ccccc1 42.4%
COc1cc(/C=C2/SC(=S)N(Cc3ccccc3)C2=O)cc(OC)c1O 33.6%
N#C/C(=C/c1ccc(N2CCCCC2)o1)C(=O)NCCc1c[nH]c2ccccc12 43.2%
CCc1ccccc1NC(=O)/C(=C/c1ccccc1)c1ccccc1 56.2%
COc1cc(/C=C(\C#N)c2nc3c(s2)CC(C)CC3)ccc1O (centres undefined) 38.3%
CC1=CC2=NC(=O)/C(=C/c3coc4ccccc4c3=O)C(=N)N2O1 111%

activation, inactive:
CCOc1cc(/C=C(\C#N)C(=O)Nc2ccccc2C)ccc1OCc1cc(=O)n2nc(CC)sc2n1 -1.33%
Cc1ccc(C)c(N2CCN(C(=O)Cc3c(C(=O)O)c(C)cn3C)CC2)c1 -0.0012%
O=[S+]([O-])(c1ccc2c(c1)OCCO2)N1CCN([S+](=O)([O-])c2c(Cl)cc(Cl)cc2Br)CC1 -1.11%
COc1cc(Br)cc2cc(S(=O)(=O)c3ccccc3)c(=O)oc12 0.456%
COc1ccc(-c2nc(Cn3c(=O)cc(C)c4c(C)nn(-c5ccccc5)c43)c(C)o2)c(OC)c1 0.643%
COc1ccc(Cn2c(=O)c3oc4ccccc4c3n(CC(=O)Nc3ccc(F)cc3F)c2=O)cc1 1.15%
CCOc1cccc2c1N[C@@H](c1ccc(C(=O)O)cc1)[C@H]1CC=C[C@@H]21 0.0412%
CSc1ccc(NC(=O)Cn2nnnc2-c2ccccc2F)cc1 0.477%
CCCN(CCC)c1nc2c(C)cccn2c(=O)c1/C=C1/SC(=S)N(Cc2ccco2)C1=O 12%
Cc1ccc(CNC(=O)c2ccccc2CCc2ccccc2)cc1 0.513%
CCC(C)Nc1oc(-c2ccc(COc3ccc(Cl)cc3)o2)nc1C#N (centres undefined) 0.327%
Cc1ccc2nc(/C(C#N)=C/c3ccccc3F)[nH]c2c1 1.62%
CCCCOc1ccc(CNC(=O)c2ccc3c(c2)N(C)C(=O)C2CCCCN32)cc1 (centres undefined) -0.251%
CCN(CC)CCNC(=O)Cn1ncc2c3ccccc3n(Cc3ccccc3C)c2c1=O 1.76%
NC(=O)c1ccc(NC(=O)COC(=O)C(Cc2ccccc2)NC(=O)c2ccccc2)cc1 (centres undefined) -0.12%
COc1ccccc1N1CCN(S(=O)(=O)CCNC(=O)COc2ccc(F)cc2)CC1 -0.566%
CCOc1ccccc1N(CC)C(=O)c1cc2ccc3cccnc3c2[nH]1 2.85%
Oc1c(C(c2ccc(F)cc2)N2CCN(Cc3ccccc3)CC2)sc2nc(-c3ccco3)nn12 (centres undefined) -0.524%
CCOC(=O)c1c(S(=O)(=O)N2CCC(C(=O)NCc3ccccc3OC)CC2)c(C)n(C)c1C -0.102%
O=C1C(F)N([S+](=O)([O-])c2ccc3c(c2)OCCO3)CCN1[S+](=O)([O-])c1c(F)cccc1F (centres undefined) 0.239%
CN(C)c1ccc(C(=O)NCC(=O)OC(C(=O)Nc2cc(C(F)(F)F)ccc2Cl)c2ccccc2)cc1 (centres undefined) 0.138%
CCc1ccc2oc(-c3ccc(C)c(NC(=O)/C=C/c4ccco4)c3)nc2c1 -0.323%
CCNS(=O)(=O)c1ccc(NC(=O)CSc2nc(-c3ccco3)cc(C(F)(F)F)n2)cc1 -0.0767%
COc1ccc(OCCCn2cccc2/C=C2/C(=N)N3OC(C)=CC3=NC2=O)cc1 -0.544%
CCOc1ccc(C2C(=O)N(C3CCCCC3)CC(=O)N2CCC2=CCCCC2)cc1OC (centres undefined) 0.439%
Cn1nnnc1Sc1ncnc2scc(-c3ccccc3[N+](=O)[O-])c12 -0.547%
N#Cc1nc(Nc2cc(F)cc(Cl)c2)nc(NC2CCCC2)n1 1.3%
Cc1cccc(C(C)C)c1NC(=O)C(NS(=O)(=O)c1cccc2nsnc12)c1ccccc1 (centres undefined) -0.333%
Cc1nc2ccc(S(=O)(=O)N(CC(=O)Nc3ccc(F)cc3)Cc3ccccc3)cc2s1 -0.726%
Cc1noc(C)c1-c1ccc2ncnc(NCc3ccc(F)c(F)c3)c2c1 21.5%
CCOC(=O)c1cc2c(=O)n3ccccc3nc2n(CCCOC)c1=NC(=O)C(C)Oc1ccccc1 (centres undefined) 0.485%
O=C(CNC(=O)c1ccc(Cl)cc1Cl)OC(C(=O)Nc1cc(C(F)(F)F)ccc1Cl)c1ccccc1 (centres undefined) -0.435%
Cc1cc2c(s1)c1cnn(Cc3cc(F)c(Cl)cc3Cl)c(=O)c1n2C 0.185%
O=C(CNC(=O)c1ccc(Cl)c(C(F)(F)F)c1)OC(C(=O)Nc1cc(C(F)(F)F)ccc1Cl)c1ccccc1 (centres undefined) 1.33%
Cc1ccccc1C(=O)Nc1sc2c(c1C(=O)N1CCC(C)CC1)CCCC2 -0.34%
CCOc1ccc2nc(N3CCC(C(=O)Nc4cc(C)ccc4C)CC3)sc2c1 -0.106%
O=C(O)CCC(=O)Nc1ccc(N2CCOCC2)cc1 0.0804%
COc1cccc(C(=O)NC2CCN(C#N)CC2)c1 0.979%
Cc1cccc2c(=O)cc(CSc3ccccc3NC(=O)C(C)C)[nH]c12 0.235%
CC(=O)Nc1ccc(NC(=O)[C@@H](NC(=O)c2cccc(C)c2)C(C)C)cc1 0.205%
Cc1ccccc1C(=O)NCc1nc(-c2ccc(Cl)cc2)no1 -0.152%
O=C(Nc1ccc(O)c(-c2nc3ccccc3o2)c1)c1ccc(-c2cccc(Cl)c2)o1 0.235%
COC(=O)c1ccccc1NC(=O)c1cc(-c2ccccc2O)no1 -0.321%
Cn1ccc2cc(S(=O)(=O)N3CCCC(C(=O)NCc4ccccc4F)C3)ccc21 (centres undefined) -0.718%
COc1cccc2cc(-c3nc(Cl)c4c5c(sc4n3)CC(C)CC5)c(=O)oc12 (centres undefined) 0.639%
